Measured values from PubChem BioAssay.
Activity calls are given as the source filed them.

Test: fission yeast growth modulation, primary screen, strain 972, OD600, 24 h, no modulator (AID 1090);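 note: basal condition with compound alone and no growth modifier present; test concentration not given here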
Settings: S. pombe 972 growth, higher = more signal, called active from +8 up or from −8 down

z-score, inactive:
CCOC(=O)[C@H](Cc1ccccc1)NC(=O)CCC1CC(OC(=O)NCCc2ccc(F)cc2)CC2(CCCC(COC(=O)NCCc3ccccc3OC)O2)O1 (stereo partly drawn) 0.932, CO[C@H](C1CCCCC1)[C@H](C)C=CCC(=O)OCCCc1ccccc1 0.5, O=C1C[C@@H](O)[C@@H](O)[C@@H]2[C@@H]3C(=O)N(Cc4ccccc4)C(=O)[C@@H]3CC[C@@H]12 -0.136, CCN1C(=O)[C@H]2[C@H]3[C@H](O)[C@H](O)CC(=NOCC(C)C)[C@@H]3CC[C@H]2C1=O -0.666, COC(=O)CC=C[C@@H](C)[C@@H](C=NOC[C@H]1O[C@H](c2ccccc2)C=C[C@@H]1Oc1ccc(OC)cc1)OC 0.427, CC(CCN1CCc2nc(-c3ccccc3)c(-c3ccccc3)cc2C1)=NOC[C@@H](O)[C@H]1O[C@@H]2OC(C)(C)O[C@@H]2[C@H]1O -4.63, O=C(NN=C1C[C@@H](O)[C@@H](O)[C@@H]2[C@@H]3C(=O)N(C4CCCCC4)C(=O)[C@@H]3CC[C@@H]12)OCc1ccccc1 -0.452, COc1ccc(O[C@H]2C=C[C@@H](c3ccccc3)O[C@@H]2CON=C(C)CCC(=O)OC[C@H]2O[C@H](c3ccccc3)C=C[C@@H]2Oc2ccc(OC)cc2)cc1 0.91
